Where “and” joins values, the source holds several entries; their conditions need not be identical. Equal entries are not always repeated. Results filed as inconclusive are left out. Where a call stands in place of a potency, no number is given. A structure can be active in one record and inactive in another. Unmarked numbers belong to inactive results. Calls of active or inactive are those of the source. Calls follow the shape of the dose curve; as a rule, active = well fitted curve in the direction sought with a large enough effect in the repeat runs; inconclusive = weak or mixed curves; inactive = no such curve, though single readings can be large; an effect the other way counts as inactive or inconclusive.
Potency is read from the fitted curve at half-maximal effect.

The nature of the first assay: qHTS RealTime-Glo MT Cell Viability Assay in HEK293 cells - 40 hour (AID 1224874). Also: nearly all actives have a fitted effect of over 50% in size. As to conditions: RealTime-Glo luminescence; max response: stronger effect = lower value. A digest of the protocol:
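Measured as luminescence from the same continuously cultured HEK293 wells at successive time points (0, 8, 16, 24, 32, 40 h) after compound addition. Reagent present from seeding; dosing at 5 h; incubation 37 C.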
Background: In qHTS, concentration-response curves come from the screen itself.
With `CN(C)C`, the max response was 3.08% and -9.36%.
On to `C=CCCCCCCCCCC`, for which the max response was 3.4% and -2.24%.
Same read-out and setting: in the case of `O=C(O)CCCCCCCCCCCC(=O)O` it was 7.31%; in that of `C[C@]12C=CC(=O)C=C1CC[C@H]1[C@@H]3C[C@@H](O)[C@](O)(C(=O)CO)[C@@]3(C)C[C@H](O)[C@@]12F`, 1.25% and 4.53%.
Same read-out and setting: the figure for `O=C(O)COCCN1CCN(C(c2ccccc2)c2ccc(Cl)cc2)CC1` (centres undefined) is 5.07% and 2.04%.
For `NC[C@H](O)c1ccc(O)c(O)c1`, the max response was -0.0212% and 2.99%.
On the same count and under the same terms, the figure for `CCCCCCCC/C=C\CCCCCCCC(=O)O` is 12.6% and 4.42%; for `CC(=O)OC(C)C` it is -9.76% and -7.44%; for `CC(=O)Oc1c(C)c(C)c2c(c1C)CC[C@@](C)(CCC[C@H](C)CCC[C@H](C)CCCC(C)C)O2` it is 0.83% and -4.95%.
Still for that read-out and setting: the figure for `C=CC(C)(O)CCC=C(C)C` (centres undefined) is 3.03% and 9.35%; for `c1ccc2c(c1)ccc1ncccc12` it is -12% and -17.1%; for `C=CN1CCCC1=O` it is 0.332% and -7.88%.
Turning to `O=[Se](O)O`, the Potency was 17.4 µM (active).
For `CC(C)(C)c1cccc(C(C)(C)C)c1O`, the Potency is 21.4 µM (active) and the max response was 1.57%.
Consider `Cc1ccc(S(=O)(=O)O)cc1C`, for which the max response was -0.252% and 9.18%.
For the compound `c1ccc2c(c1)ccc1cc3c(ccc4ccccc43)cc12`, the max response is 16% and 7.61%.
For `COCCOCCOCCO`, the max response was 4.57% and 6.41%.
Turning to `Cc1ccc([N+](=O)[O-])c(C)c1`, the Potency was 38.9 µM (active) and the max response was -10.8%.
Take `CC(=O)[C@@]1(O)CC[C@H]2[C@@H]3C[C@H](C)C4=CC(=O)C=C[C@]4(C)[C@@]3(F)[C@@H](O)C[C@@]21C`: the Potency is 19.5 µM (active) and the max response was -3.14%.
Consider `OC[C@@H](O)[C@@H](O[C@@H]1O[C@H](CO)[C@H](O)[C@H](O)[C@H]1O)[C@H](O)[C@@H](O)CO`, for which the max response was 5.89% and 2.02%.
Same read-out and setting: in the case of `OCCNCCO` it was 4.46% and 5.31%; in that of `CC(C)[N+](C)(CCOC(=O)C1c2ccccc2Oc2ccccc21)C(C)C`, -23.6% and -15.1%.
Consider `CC/C(=C(/CC)c1ccc(O)cc1)c1ccc(O)cc1`, for which the Potency was 12.2 µM (active) and 27.5 µM (active) and 19 µM (active).

A short description of another assay: A CellTox Green Cytotoxicity Assay to monitor cytotoxicity in HEK293 cells - 24 hour (AID 1224875). Also: nearly all actives have a fitted effect of over 45% in size. As to conditions: CellTox Green fluorescence; series mostly up to 76.8 µM. The gist of the method:
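Homogeneous no-lysis format: HEK293 cell suspension mixed with CellTox Green reagent, seeded, incubated 5 h at 37 C/5% CO2, then dosed by pintool with compound in DMSO.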
With `c1ccc2ncccc2c1`, the Potency result is “inactive”.
Regarding `Cc1ccc(C)c(O)c1`, the Potency entry is “inactive”.
On to `CNC[C@H](O)c1ccc(O)c(O)c1`, for which the Potency result is “inactive”.
As to `O=C1OC2(c3ccccc31)c1cc(I)c(O)c(I)c1Oc1c2cc(I)c(O)c1I`, the Potency is 12 µM (active) [middle of 4 runs].
Same read-out and setting: in the case of `CCOC(=O)C(C)Oc1ccc(Oc2cnc3cc(Cl)ccc3n2)cc1` (centres undefined) it was “inactive”; in that of `COc1ccc(C(=O)c2ccccc2O)c(O)c1`, “inactive”.
On the same count and under the same terms, the entry for `CC(=O)Nc1ccc2c(c1)Cc1cc(NC(C)=O)ccc1-2` is “inactive”.
On the same count and under the same terms, the entry for `CN(C)/N=N/c1nc[nH]c1C(N)=O` is “inactive”; for `COc1ccc2nc(N)sc2c1` it is “inactive”; for `O=C(O)CCCC(=O)O` it is “inactive”.
For `CCCN1C=CN(C)C1`, the Potency entry was “inactive”.
Still for that read-out and setting: the entry for `NCCN` is “inactive”.
Still for that read-out and setting: the entry for `Cc1cccc(Nc2ccccc2C(=O)O)c1C` is “inactive”.
The same measure, in the same setting: in the case of `CN1CCOCC1` it was “inactive”; in that of `Oc1c(Cl)ccc(Cl)c1Cl`, “inactive”; in that of `Clc1ccc(Sc2cc(Cl)c(Cl)cc2Cl)cc1`, “inactive”.
In the case of `CN(C)C`, the Potency entry was “inactive”.
With `C=CCCCCCCCCCC`, the Potency result was “inactive”.
On the same count and under the same terms, in the case of `O=C(O)CCCCCCCCCCCC(=O)O` it was “inactive”; in that of `C[C@]12C=CC(=O)C=C1CC[C@H]1[C@@H]3C[C@@H](O)[C@](O)(C(=O)CO)[C@@]3(C)C[C@H](O)[C@@]12F`, “inactive”.
The same measure, in the same setting: the entry for `O=C(O)COCCN1CCN(C(c2ccccc2)c2ccc(Cl)cc2)CC1` (centres undefined) is “inactive”.
Still for that read-out and setting: in the case of `NC[C@H](O)c1ccc(O)c(O)c1` it was “inactive”.
For `CCCCCCCC/C=C\CCCCCCCC(=O)O`, the Potency result is “inactive”.
The same measure, in the same setting: the entry for `CC(=O)OC(C)C` is “inactive”; for `CC(=O)Oc1c(C)c(C)c2c(c1C)CC[C@@](C)(CCC[C@H](C)CCC[C@H](C)CCCC(C)C)O2` it is “inactive”.
The same measure, in the same setting: in the case of `C=CC(C)(O)CCC=C(C)C` (centres undefined) it was “inactive”.
With `c1ccc2c(c1)ccc1ncccc12`, the Potency result was “inactive”.
On the same count and under the same terms, in the case of `C=CN1CCCC1=O` it was “inactive”; in that of `O=[Se](O)O`, “inactive”; in that of `Cc1ccc(S(=O)(=O)O)cc1C`, “inactive”.
On to `c1ccc2c(c1)ccc1cc3c(ccc4ccccc43)cc12`, for which the Potency result was “inactive”.
Still for that read-out and setting: the entry for `COCCOCCOCCO` is “inactive”; for `Cc1ccc([N+](=O)[O-])c(C)c1` it is “inactive”; for `CC(=O)[C@@]1(O)CC[C@H]2[C@@H]3C[C@H](C)C4=CC(=O)C=C[C@]4(C)[C@@]3(F)[C@@H](O)C[C@@]21C` it is “inactive”.
Consider `OC[C@@H](O)[C@@H](O[C@@H]1O[C@H](CO)[C@H](O)[C@H](O)[C@H]1O)[C@H](O)[C@@H](O)CO`, for which the Potency result is “inactive”.
Same read-out and setting: the entry for `OCCNCCO` is “inactive”.
On the same count and under the same terms, the entry for `CC(C)[N+](C)(CCOC(=O)C1c2ccccc2Oc2ccccc21)C(C)C` is “inactive”; for `CC/C(=C(/CC)c1ccc(O)cc1)c1ccc(O)cc1` it is “inactive”.

Values taken from PubChem BioAssay (Tox21).
